hcDAF12 agonist: activates DAF-12 receptor from parasite H. contortus. HEK293 hcDAF-12 lit1-tk-luc reporter, luminescence; 0% DMSO, 100% Δ7-dafachronic acid. activation, % at 6.8 µM. actives 1.4% (n = 370,000). AID 652067;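 active = activation above the mean of all tested compounds plus 3 SD, cut at about 5.5% in these data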;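 also: 100% = response to 3 µM Δ7-dafachronic acid high control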
DAX1 inh-1: inhibitors of human orphan nuclear receptor DAX1 (NR0B1); HEK293 Gal4-DAX1 luciferase reporter, luminescence; inhibition, % at 6.75 µM; actives 0.99% (n = 340,000); AID 504766;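 active = inhibition above the mean over all tested compounds plus 3 SD, cut at about 4.2% in these data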;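 also: 0% = DAX1-transfected cells with DMSO and 100% = empty-vector control cells with DMSO; inhibition shows as a rise in luminescence from relieved DAX1 repression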
AHR activator: activates the human aryl hydrocarbon receptor; P35869; AHR-responsive luciferase reporter cells, luminescence; activation, % at 5 µM; actives 2.5% (n = 320,000); in the data active = activation above about 47%;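 also: 0% = vehicle wells and 100% = reference agonist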
Target sequence (P35869 whole entry, looked up): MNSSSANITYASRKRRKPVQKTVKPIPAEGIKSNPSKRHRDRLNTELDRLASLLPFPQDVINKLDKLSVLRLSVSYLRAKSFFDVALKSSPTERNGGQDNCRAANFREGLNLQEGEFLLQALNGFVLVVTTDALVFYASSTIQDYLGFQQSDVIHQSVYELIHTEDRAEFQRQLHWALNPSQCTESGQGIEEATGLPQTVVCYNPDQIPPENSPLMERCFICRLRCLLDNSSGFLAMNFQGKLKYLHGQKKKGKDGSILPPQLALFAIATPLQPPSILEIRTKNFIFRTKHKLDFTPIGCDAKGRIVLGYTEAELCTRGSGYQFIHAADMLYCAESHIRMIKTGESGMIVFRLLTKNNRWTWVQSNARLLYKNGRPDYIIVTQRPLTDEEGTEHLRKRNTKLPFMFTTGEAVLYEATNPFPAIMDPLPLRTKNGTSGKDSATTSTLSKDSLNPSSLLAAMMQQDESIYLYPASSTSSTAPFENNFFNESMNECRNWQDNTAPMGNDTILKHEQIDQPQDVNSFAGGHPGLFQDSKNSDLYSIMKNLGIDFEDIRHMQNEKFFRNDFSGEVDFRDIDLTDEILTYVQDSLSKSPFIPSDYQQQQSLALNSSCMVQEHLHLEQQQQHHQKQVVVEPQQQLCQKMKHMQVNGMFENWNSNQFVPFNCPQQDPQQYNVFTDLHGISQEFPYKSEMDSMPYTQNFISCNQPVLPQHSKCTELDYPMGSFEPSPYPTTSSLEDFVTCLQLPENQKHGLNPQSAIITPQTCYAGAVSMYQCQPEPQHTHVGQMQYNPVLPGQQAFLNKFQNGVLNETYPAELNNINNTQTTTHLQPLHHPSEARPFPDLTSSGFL
ssDAF-12 act: activates DAF-12 receptor from parasite S. stercoralis; HEK293 ssDAF-12/GRIP1 lit1-tk-luc reporter, luminescence; % of 3 µM dafachronic acid response; activation, % at 6.8 µM; actives 1% (n = 370,000); AID 652126;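 active = activation above the mean over all tested compounds plus 3 SD, cut at about 0.9% in these data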;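 also: 0% = DMSO-only wells and 100% = 3 µM delta7-dafachronic acid wells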
hgDAF12 agonist: hgDAF-12 agonism, primary luciferase screen; activation, % at 6.8 µM; AID 687014; HEK293 GAL4-hgDAF12 UAS-luciferase reporter, agonist luminescence; normalized to butyrate control; actives 1.8% (n = 370,000);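 active = activation above a cutoff set at the mean of all screened compounds plus 3 SD, cut at about 10% in these data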;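 also: 0% = DMSO wells and 100% = sodium butyrate wells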
DAX1 inh-2: blocks DAX1 repression of SF-1 activated StAR promoter | actives 1.1% (n = 370,000) | inhibition, % at 6.8 µM | HEK293T StAR-luciferase reporter, SF-1/DAX-1 repression relief;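 active = inhibition above the mean over all tested compounds plus 3 SD, cut at about 3.6% in these data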;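 also: 0% = DAX-1 cells with DMSO and 100% = cells lacking DAX-1 with DMSO; higher inhibition means more luminescence from relief of DAX-1 repression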
An asterisk follows results filed as active; nt = not tested or not shown. This is a sample that favours compounds with a hit; in the whole collection about 5.7% have one here.

SMILES | hcDAF12 agonist | DAX1 inh-1 | AHR activator | ssDAF-12 act | hgDAF12 agonist | DAX1 inh-2
Cc1ccccc1-c1cc2nc(Oc3ccc4c(c3)OCO4)n(C)c(=O)c2s1 | -2.4 | nt | nt | -1.0 | 0.4 | 0.2
Cc1csc(N/N=C/c2ccccn2)n1 | 6.2* | -1.9 | -3.7 | 1.3* | 9.3 | 2.3
COC(=O)c1ccc(CC(=O)c2nc3ccccc3s2)cc1 | 4.5 | -0.6 | 23.8 | 1.0* | 1.3 | 1.2
Clc1cccc(Cc2c(C3CCCCC3)nc3c4ccccc4ccn23)c1 | 6.3* | nt | nt | 0.5 | 6.9 | 3.8*
c1ccc2sc(-c3csc4c3CCNC4)nc2c1 | 1.9 | nt | nt | -1.5 | 6.9 | nt
O=C(O)c1ccc(-c2nc(-c3ccc(Cl)cc3Cl)cs2)cc1 | -0.5 | 1.6 | 17.6 | -0.3 | 8.5 | 0.8
COc1ccc(C(=O)c2c3ccc(C(F)(F)F)cc3[n+]([O-])n2CCCN)cc1 | 0.5 | 1.3 | 64.5* | -0.4 | 4.5 | -0.2
C[C@@]12C(=O)Nc3cc(F)c(F)cc3C(=O)N1[C@H]1c3cc(Cl)ccc3OC[C@@H]1[C@@H]2c1ccccc1 | nt | -0.2 | 6.1 | nt | nt | nt
Clc1ccccc1Cn1nnc(-c2ccccc2)n1 | 0.1 | -0.1 | 41.1 | 4.3* | 2.0 | 0.3
COc1ccc(C(C(=O)NCc2ccc(F)cc2)N(C(=O)c2csnn2)C2CC2)cc1 (configuration not stated) | -0.1 | 1.4 | 1.1 | -1.0 | 0.0 | 0.0
O=C(COC(=O)c1ccccc1-n1cnnn1)c1ccc(F)c(F)c1 | 3.9 | 0.3 | 4.6 | 0.9* | 7.9 | 4.0*
Cc1nc(CNC(=O)c2cc(COc3c(F)cccc3F)on2)cs1 | 0.6 | 6.3* | 3.4 | -1.8 | -1.1 | -0.5
Cc1ccc(OCCn2c(=O)n(C)c3ccccc32)cc1 | 3.0 | 0.0 | 20.8 | 0.0 | 12.9* | 2.1
COc1ccc(Cc2nc3ccc(C(=O)N4CCC(C(N)=O)CC4)cc3o2)cc1 | -0.5 | 2.0 | nt | -1.3 | -0.4 | 1.2
COc1cc(C)ccc1OCc1cc(C(=O)N2CCC(c3ccc(F)cc3)C2)no1 (configuration not stated) | 5.1 | 2.8 | 16.9 | 0.8 | 12.5* | 1.4
COc1ccccc1/C=C/C(=O)Nc1cccnc1 | 0.4 | 1.3 | 58.0* | -0.4 | 2.6 | 0.3
Fc1ccc(Cc2nnc(-c3cccs3)o2)cc1 | 0.4 | 4.3* | -2.9 | -0.7 | 7.3 | 0.4
O=C(Nc1ccc([N+](=O)[O-])cc1)N1CCc2ccccc2C1 | -1.7 | 0.0 | 2.4 | -1.8 | -2.0 | -0.7
Cn1cc([N+](=O)[O-])c(C(=O)NCc2cc3ccccc3[nH]2)n1 | 2.8 | 0.9 | 28.9 | 1.8* | 3.3 | 1.4
O=C(COc1ccc(Br)cc1CO)Nc1ccccc1 | -0.9 | 0.5 | -6.7 | -2.2 | 6.0 | 0.8
COc1ccc([N+](=O)[O-])cc1NC(=O)c1ccco1 | -0.7 | -1.1 | 2.0 | -0.6 | 1.5 | 0.9
Nc1cc(N)nc(SCCOc2ccccc2F)n1 | 1.8 | 1.1 | 6.9 | -0.3 | 11.2* | 0.2
O=C(/C=C(\Nc1ccc(Br)c(F)c1)c1ccccc1)c1ccccc1 | 0.5 | nt | nt | -1.0 | 5.2 | -0.2
Cc1ccc(C2(c3ccc(C)cc3)CC2C(=O)Nc2ccc([N+](=O)[O-])cc2O)cc1 (configuration not stated) | -3.9 | -4.9 | 59.3* | -2.5 | -12.9 | -4.6
CCOC(=O)C1(Cc2ccccc2Cl)CCN(C(=O)CCn2ccnc2C)CC1 | 0.0 | 3.0 | 0.5 | -0.9 | 2.9 | 0.6
COC(=O)[C@]12C[C@H](CC(=O)NCc3ccc(C)o3)C(=O)N(CCC3=CCCCC3)C1=C[C@H](C(C)C)O[C@@H]2C1CC1 | -0.9 | nt | nt | 2.1* | -1.5 | -0.2

Compound activity as filed in PubChem.
